This is an account of results in patent US20100081621, “Crystal structure of the catalytic domain of the viral restriction factor APOBEC3G” (published 2010).

Sequence of APOBEC3G R374E/R376D (Q9HC16 whole entry R374E/R376D, one chain of several): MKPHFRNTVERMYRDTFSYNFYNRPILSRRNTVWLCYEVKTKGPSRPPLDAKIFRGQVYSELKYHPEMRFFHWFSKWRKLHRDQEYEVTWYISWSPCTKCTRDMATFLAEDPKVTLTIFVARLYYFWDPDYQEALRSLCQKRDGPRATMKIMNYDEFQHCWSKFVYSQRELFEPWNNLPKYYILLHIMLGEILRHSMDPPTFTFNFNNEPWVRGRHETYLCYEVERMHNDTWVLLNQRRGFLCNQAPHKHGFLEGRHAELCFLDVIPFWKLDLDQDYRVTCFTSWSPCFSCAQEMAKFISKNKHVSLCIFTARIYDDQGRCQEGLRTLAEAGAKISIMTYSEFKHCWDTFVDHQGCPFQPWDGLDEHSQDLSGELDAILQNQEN

This experiment addresses APOBEC3G R374E/R376D (Homo sapiens, UniProt Q9HC16 Q9HC16:1-384, R374E,R376D). Briefly: FP; binding impaired by 46%; 5 mM MgCl2, 37 C. The conditions noted are these: tags: Sf9, pAcG2T; label: internal fluorescein-dT; ssDNA; [15 (fluorescein-dT)]. On the procedure:
Apo3G-DNA binding were monitored by changes in steady state fluorescence depolarization (rotational anisotropy). Reaction mixtures (70 μl), containing an F-labeled DNA ([…]) in buffer (50 mM HEPES, pH 7.3, 1 mM DTT and 5 mM MgCl₂) and varying concentration of 0 to 500 nM Apo3G, were incubated at 37° C. The sequence of the ssDNA is: tta gat gag tgt aa(FdT) gtg ata tat gtg tat. Rotational anisotropy was measured as described previously (Chelico et al., 2006). The fraction of DNA bound to protein was determined as described previously (Bertram et al., 2004).
As to TTAGATGAGTGTAATGTGATATATGTGTAT, the binding signal is 54 % of wt.
